Laboratory results reported in PubChem BioAssay (NCI).
This is part of a sample that, as a whole, favours compounds with a hit. Of some 79,000 tested, about 15% had one in any assay. Values without a mark were called inactive. Activity calls are given as the source filed them. No stated cut-off is given here; in the data, active means growth inhibition above about 70%; inactive means the rest.

How the values were obtained:
[1] = NCI Yeast Anticancer Drug Screen. Data for the rad50 strain (AID 155);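 further: 0% = growth of vehicle-only cultures of the same strain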; conditions: S. cerevisiae rad50 strain growth inhibition, active compounds read high
Method in brief: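 Cells are treated with compound, grown, and their growth is then scored against vehicle-only cultures of the same repair-deficient yeast strain.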

[2] = NCI Yeast Anticancer Drug Screen. Data for the mec2-1 strain (AID 157); conditions: S. cerevisiae mec2-1 strain, active compounds read high
Method in brief: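 Compounds were applied to mec2-1 yeast cells. Their growth was then compared with that of vehicle-treated cultures to give growth inhibition.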

[3] = NCI Yeast Anticancer Drug Screen. Data for the sgs1 mgt1 strain (AID 161);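 further: 0% = growth of cultures given vehicle only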; conditions: S. cerevisiae sgs1 mgt1 strain, active compounds read high
Method in brief: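 Percent growth inhibition was derived by comparing compound-exposed mutant yeast with vehicle-exposed cultures. The strain carries alterations in DNA damage repair.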

[4] = NCI Yeast Anticancer Drug Screen. Data for the cln2 rad14 strain (AID 165);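 further: 0% = growth equal to vehicle treated cultures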; conditions: S. cerevisiae cln2 rad14 strain, active compounds read high
Method in brief: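 Strain: cln2 rad14 yeast, altered in cell cycle control and DNA damage repair. Read-out: growth inhibition vs vehicle.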

[5] = NCI Yeast Anticancer Drug Screen. Data for the bub3 strain (AID 167); conditions: S. cerevisiae bub3 mutant strain, active compounds read high
Method in brief: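 Part of a panel of yeast mutants defective in DNA damage repair or cell cycle regulation. Each strain is grown with compound, and inhibition is calculated relative to solvent-treated cultures.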

[6] = NCI Yeast Anticancer Drug Screen. Data for the mlh1 rad18 strain (AID 175); conditions: S. cerevisiae mlh1 rad18 strain growth inhibition, active compounds read high
Method in brief: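 A repair-deficient yeast strain is exposed to test compound, and growth is scored relative to vehicle-treated controls.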

[7] = at 5.0 µM (retest, dose inferred, filed as 0.5)
[8] = at 50.0 µM (retest, dose inferred, filed as 5.0)

| SMILES | growth inhibition [1, 7] | growth inhibition [1, 8] | growth inhibition ([1]; at 50.0 µM) | growth inhibition [2, 7] | growth inhibition [2, 8] | growth inhibition ([2]; at 50.0 µM) | growth inhibition [3, 7] | growth inhibition [3, 8] | growth inhibition ([3]; at 50.0 µM) | growth inhibition [4, 7] | growth inhibition [4, 8] | growth inhibition ([4]; at 50.0 µM) | growth inhibition [5, 7] | growth inhibition [5, 8] | growth inhibition ([5]; at 50.0 µM) | growth inhibition [6, 7] | growth inhibition [6, 8] | growth inhibition ([6]; at 50.0 µM) |
| --- | --- | --- | --- | --- | --- | --- | --- | --- | --- | --- | --- | --- | --- | --- | --- | --- | --- | --- |
| Cc1cc(C)c(C(=O)C(Br)C(Br)c2ccccc2)c(C)c1 (configuration not stated) | 54% | 94% (active) | 95.6% (active) | 43% | 97% (active) | 95.5% (active) | 63% | 95% (active) | 95.8% (active) | 15% | 91% (active) | 83.4% (active) | 47% | 93% (active) | 94.5% (active) | 46% | 94% (active) | 95.6% (active) |
| CC(=O)OC1=Cc2ccccc2C(c2ccccc2)c2ccccc21 (configuration not stated) | -10% | 29% | 14.3% | -3% | 31% | 9.55% | 2% | 18% | 16.5% | 20% | 37% | 10.7% | 8% | 20% | 14.3% | 11% | 53% | 18.3% |
| COc1cc2c(cc1OC)-c1nc(Nc3ccccc3)sc1CC2 | -6% | 92% (active) | 43.4% | -1% | 94% (active) | 86.7% (active) | -3% | 88% (active) | 82% (active) | 5% | 88% (active) | 29.1% | 1% | 92% (active) | 78.5% (active) |  |  |  |
| CCCCCCCC(=O)N1CCCCC1CC (configuration not stated) | -142% | 14% | 72.1% (active) | -49% | -30% | 25.6% | -63% | 24% | 73% (active) | -53% | -68% | -6.15% | -53% | 17% | -9.4% | -118% | -64% | 24.2% |
| O=C1SC(c2ccccc2)=S=C1c1ccccc1 | 18% | 28% | 40% | 24% | 39% | 46.8% | 21% | 44% | 37.4% | 13% | 13% | 24.6% | 20% | 54% | 13.8% |  |  |  |
| NS(=O)(=O)c1ccc(N=Cc2c3ccccc3nc3cc(Cl)ccc23)cc1 | 10% | 34% | 46.4% | 12% | 28% | 49.1% | 16% | 39% | 53.1% | 3% | 12% | 8.05% | 19% | 38% | 27.6% | 17% | 38% | 58.9% |
| N#Cc1ccc2nc3ccc(N)cc3nc2c1 | -22% | 96% (active) | 79.2% (active) | 4% | 76% (active) | 39.1% | -18% | 86% (active) | 20.1% | -6% | 82% (active) | 10.6% | -13% | 82% (active) | 43.3% | -5% | 96% (active) | 48% |
| CC1(C)CC(N(C(=O)/C=C/c2ccc([N+](=O)[O-])o2)C2CCCCC2)CC(C)(C)N1 | -5% | 97% (active) | 5.6% | -3% | 98% (active) | 13.9% | -2% | 99% (active) | 40.2% | -6% | 97% (active) | 25.1% | -4% | 99% (active) | 7.95% | -1% | 97% (active) | 85% (active) |
| O=CNC(CCCC(=O)O)Cc1cc2ccccc2c2ccccc12 (configuration not stated) | 5% | 17% | 94.5% (active) | 13% | 31% | 95% (active) | 5% | 11% | 95.6% (active) | 7% | 22% | 93.7% (active) | -8% | -4% | 94.8% (active) | -3% | 9% | 94.5% (active) |
| COc1cc2c(c(O)c1C)C(=O)C(Cl)=CC2=O | 99% (active) | 99% (active) | 99.1% (active) | 99% (active) | 99% (active) | 99.2% (active) | 99% (active) | 98% (active) | 99.3% (active) | 98% (active) | 98% (active) | 98.9% (active) | 99% (active) | 99% (active) | 99.2% (active) | 99% (active) | 99% (active) | 99.2% (active) |
| CC1=C(C)C(=O)C(CNCc2ccccc2)=[C-]C1=O.[Co].[c-]1[c-][c-][cH-][c-]1 | 6% | -13% | 45.8% | -3% | 26% | 35.6% | 5% | 19% | 44.8% | 7% | 10% | 51.1% | 11% | 15% | 19.1% | 6% | 3% | 32.3% |
| CCOC(=O)c1nnc2cc(-c3ccccc3)nn2c1-c1ccccc1 | 65% | 85% (active) | 51.1% | 35% | 66% | 21.8% | 48% | 80% (active) | 75.2% (active) | 25% | 38% | 41.4% | 45% | 70% (active) | 65.9% | 61% | 90% (active) | 38.6% |
| N#CC1=C(N)OC(c2ccccc2)=C(C#N)C1c1ccccc1 (configuration not stated) | 90% (active) | 99% (active) | 99.2% (active) | 97% (active) | 100% (active) | 99.5% (active) | 96% (active) | 100% (active) | 99.3% (active) | 98% (active) | 99% (active) | 99.2% (active) | 98% (active) | 99% (active) | 99.5% (active) | 97% (active) | 99% (active) | 99.3% (active) |
| Cc1ccnc2sc3ccccc3c(=O)c12 | 15% | 96% (active) | 86.8% (active) | 14% | 93% (active) | 82.5% (active) | 4% | 92% (active) | 80.6% (active) | 4% | 76% (active) | 68.5% | 6% | 92% (active) | 83.5% (active) | 11% | 95% (active) | 83.9% (active) |
| CCCCCCCCCCCCCCCCn1cc(C(O)CN(C)C)c2ccccc21 (configuration not stated) | -4% | 98% (active) | 32.2% | -1% | 99% (active) | 99.1% (active) | -1% | 98% (active) | 49.5% | -3% | 89% (active) | 98.3% (active) | -4% | 98% (active) | 39.6% | -2% | 98% (active) | 94.9% (active) |
| COC(=O)C1C(C(=O)OC)C2(OC(c3ccc(Cl)cc3)=CC2=O)C12OC(c1ccc(Cl)cc1)=CC2=O (configuration not stated) | 2% | 74% (active) | 89.8% (active) | 12% | 99% (active) | 92% (active) | 12% | 96% (active) | 90% (active) | 4% | 63% | 89.8% (active) | -1% | 90% (active) | 92% (active) |  |  |  |
| N=C(N)SCc1nc(-c2ccc(Cl)cc2)no1 | 18% | 77% (active) | 94.3% (active) | 8% | 57% | 87.5% (active) | 0% | 78% (active) | 90.1% (active) | 0% | 61% | 70% (active) | -4% | 72% (active) | 94% (active) |  |  |  |
| N/N=C(/N)SCCCCCCCCCCS/C(N)=N/N | -6% | 5% | 21.4% | -4% | 78% (active) | 48.5% | -35% | 76% (active) | 82.3% (active) | -10% | -28% | 51.9% | -6% | 7% | 15.2% |  |  |  |
| CCCCCCCCCCCC(=O)OCCOP(=O)(OCC)OCC | -1% | 91% (active) | 87.2% (active) | 2% | 98% (active) | 20.9% | 4% | 99% (active) | 96.5% (active) | -4% | 97% (active) | 74.7% (active) | -1% | 97% (active) | -9.15% | -1% | 98% (active) | 79.2% (active) |
| Nc1ccc(O)c(=O)cc1 | -1% | 1% | 50.2% | -40% | 11% | 45.1% | 0% | 18% | 62.2% | -2% | 0% | 25.1% | -8% | 4% | 76.6% (active) |  |  |  |
